From ChEMBL document CHEMBL3433997, “St. Jude Leishmania screening dataset” (2016)
“And” between values parts separate entries of the source, which are not always exact repeats. Equal values may be shown once.

What was measured:
Format in all cases: functional
[1] = target: Solute carrier family 2, facilitated glucose transporter member 1 (Homo sapiens) (UniProt P11166); experiment: ST_JUDE_LEISH: Cytotoxicity at 2uM final concentration against transgenic Leishmania Mexicana promastigotes LmGLUT1 that are glucose transport deficient and complemented with the human glucose transporter GLUT1. Activity is measured by DNA content using SYBR green in vitro
[2] = target: Hexose transporter 1 (Plasmodium falciparum) (UniProt O97467); experiment: ST_JUDE_LEISH: Cytotoxicity at 2uM final concentration against transgenic Leishmania Mexicana promastigotes LmPfHT that are glucose transport deficient and complemented with the Plasmodium falciparum hexose transporter. Activity is measured by DNA content using SYBR green in vitro
[3] = target: Glucose transporter (Leishmania mexicana) (UniProt O61059); experiment: ST_JUDE_LEISH: Cytotoxicity at 2uM final concentration against transgenic Leishmania Mexicana promastigotes LmGT2 that are glucose transport deficient and complemented with the L. Mexicana glucose transporter 2. Activity is measured by DNA content using SYBR green in vitro

Solute carrier family 2, facilitated glucose transporter member 1 (Homo sapiens), sequence (P11166 whole entry): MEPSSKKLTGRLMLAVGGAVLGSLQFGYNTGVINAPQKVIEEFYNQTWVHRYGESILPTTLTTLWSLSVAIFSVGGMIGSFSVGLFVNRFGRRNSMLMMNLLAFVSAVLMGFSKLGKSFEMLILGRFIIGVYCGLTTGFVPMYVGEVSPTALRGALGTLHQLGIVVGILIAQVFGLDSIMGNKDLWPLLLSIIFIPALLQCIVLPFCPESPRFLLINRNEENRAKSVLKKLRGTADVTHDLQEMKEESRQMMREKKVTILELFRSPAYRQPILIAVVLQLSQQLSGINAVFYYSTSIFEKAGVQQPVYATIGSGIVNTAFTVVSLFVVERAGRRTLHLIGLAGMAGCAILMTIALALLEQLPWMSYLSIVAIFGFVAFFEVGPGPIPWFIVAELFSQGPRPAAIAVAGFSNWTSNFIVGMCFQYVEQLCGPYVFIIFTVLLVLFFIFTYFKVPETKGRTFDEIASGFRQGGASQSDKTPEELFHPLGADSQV

Row | SMILES | inhibition [1] | inhibition [2] | inhibition [3]
1 | Cc1cc2nc(-c3cccc(C(=O)NC4CCN(Cc5ccccc5)CC4)c3)[nH]c2cc1C | 1.16% | 1.99% | 1.84%
2 | Cc1[nH]c(C)c(-c2ccc(OCc3ccc(OC(F)(F)F)cc3)nc2)c(=O)c1Cl | 13.3% | 15.2% | 11.2%
3 | O=C(Nc1cccc(-c2cccc(-c3nc4ccccc4[nH]3)c2)c1)NC1CC1c1ccccc1 (stereo not given) | 6.53% and 2.58% | 5.02% and 2.99% | 5.79% and 7.12%
4 | Clc1ccc2nc(-c3cccnc3)[nH]c2c1 | 6.05% | 8.47% | 6.56%
5 | Nc1ncnc2cc(-c3cccc(NC(=O)Nc4ccccc4)c3)sc12 | 3.48% | 2.18% | -1.3%
6 | COc1ccc2c(c1)c(C1CCN(CCCCNC(=O)c3ccc(-c4ccc(C(F)(F)F)cc4)cc3)CC1)cn2C(C)C | -0.71% | 1.93% | 0.76%
7 | C#CCCC(=O)Nc1cccc(-c2cccc(-c3nc4cccc(C)c4[nH]3)c2)c1 | 3.2% | 1.23% | -1.87%
8 | CC(C)C[C@H](NC(=O)c1ccc(OCCN2CCOCC2)cc1)C(=O)N[C@H](/C=N/NC(=O)OC(C)(C)C)CCc1ccccc1 | 9.41% | 8.52% | 5.94%
9 | Cc1ccccc1C1CCN(C2CCC(NC(=O)/C=C/c3cc(C(F)(F)F)ccc3F)CC2)CC1 (stereo not given) | 2.67% | 2.98% | 3.34%
10 | CCc1cc2c(cc1OCCN(C)C)N(C(=O)Nc1ccc(-c3ccncc3)c(Cl)c1)CC2 | 6.82% | 6.4% | 3.08%
11 | CCOc1ccc(-c2nc(NC(=O)Cc3cccc(OC)c3)sc2C)cc1 | 5.17% | 7.92% | -0.61%
12 | CCc1ccc(C(=O)NC(=O)c2ccccc2O)cc1 | 3.44% | 3.45% | 3.61%
13 | COc1ccc2nccc([C@@H](O)CN3CCC(NCC(O)Cc4ccccc4)CC3)c2c1 (stereo not given in full) | -0.38% | -3.2% | 1.51%
14 | Clc1ccccc1CN1CCC(NCc2cccc(-n3ccnc3)c2)CC1 | 2.64% | -1.07% | 1.16%
15 | Cc1cc2ncc(C(N)=O)c(Nc3ccc(N4CCOCC4)cc3)c2cc1S(C)(=O)=O | 1.97% | 3.83% | 5.19%
16 | CC(=O)N(C)c1ccc(C(=O)Nc2cccc(-c3cccc(-c4nc5cccc(C)c5[nH]4)c3)c2)cc1 | 3.67% | 3.97% | 0.08%
17 | CCOC(=O)/C(=N\OC(C(=O)OC(C)(C)C)c1ccccc1)c1csc(NC(c2ccccc2)(c2ccccc2)c2ccccc2)n1 (stereo not given) | 0.73% | 1.43% | 0.99%
18 | CC(=O)Nc1nc(C(=O)Nc2ccc(-c3ccc(-c4nc5cc(F)ccc5[nH]4)cc3)cc2)cs1 | 2.38% | -2.61% | -1.02%
19 | C[C@@H](Oc1cc(-n2cnc3ccc(NC(=O)NC(C)(C)C)cc32)sc1C(N)=O)c1ccccc1Cl | 4.54% | 3.45% | 2.98%
20 | COc1cc2ccccc2c(CON2C(=N)N=C(N)NC2(C)C)c1OC | 2.53% | 2.15% | 1.62%
21 | COc1ccc(C(=O)Cn2nc(-c3ccc(Cl)cc3)ccc2=O)c(OC)c1 | 1.41% | 1.16% | 0.37%
22 | CCCC(=O)NC(NC(=S)Nc1ccc([N+](=O)[O-])cc1)C(Cl)(Cl)Cl (stereo not given) | -1.2% | -0.54% | -0.01%
23 | Cc1cc(-c2cccc(CNCc3ccccc3)c2)ccc1S(=O)(=O)NCCN1CCCC1 | 6.02% | 8.53% | 5.69%
24 | COc1cc(CCON2C(N)=NC(N)=NC2(C)C)cc(OC)c1OC | 2.34% | 0.73% | 1.04%
25 | COc1cc(NC(=O)/C=C/c2ccccc2Cl)cc(OCCN2CCC(O)(c3ccccc3)CC2)c1 | 6.07% | 3.45% | 4.61%
